TDP1 cell noCPT: qHTS for Inhibitors of human tyrosyl-DNA phosphodiesterase 1 (TDP1): qHTS in cells in absence of CPT. DT40 Tdp1-/- hTDP1 cells, no CPT, ATP luminescence, 48 h. Potency, µM (top dose mostly 46.2 µM), hits mostly inhibitors. 420,000 tested, 15% active. AID 686978, 2013; further: nearly all actives have a fitted effect of over 55% in size
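Growth of hTDP1-complemented DT40 Tdp1-knockout cells is measured by ATP luminescence after at least 48 hr compound exposure at 37 °C, with DMSO substituting for the 20 nM CPT used in the parallel screen.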
HT1080NT lethal: kills 2HG-producing HT-1080-NT fibrosarcoma cells; HT-1080-NT fibrosarcoma viability, CellTiter-Glo ATP luminescence, 48 h; Potency, µM (top dose mostly 46.1 µM), actives largely listed as cytotoxic; 360,000 tested, 1.6% active; AID 686970;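 further: NT is the 2HG producing partner of a matched IDH1 knockdown line; nearly all actives have a fitted effect of over 55% in size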
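Toxicity toward the 2HG-producing NT line was scored as %Activity, normalised to DMSO and no-cell wells, from CellTiter-Glo luminescence after 48 hours' treatment.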
IL-1B inflam inh: inhibitors of inflammasome signaling (IL-1 beta secretion). activity change, % at 57.5 µM. 360,000 tested, 4.7% active. THP-1 LPS/ATP IL-1B secretion, AlphaLISA, 16 h; hits give low values. AID 743279; in the data active means activity change below about -50%; inconclusive means mostly about -30% to -49%
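Secreted IL-1B measured by AlphaLISA bead assay after 16 h compound exposure of THP-1 cells; compounds (final up to 57.5 uM) added 1 h before LPS (250 ng/mL) and ATP (1.25 mM) stimulation; lower signal means less secretion.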
TDP1 cell CPT: DT40-hTDP1 cell growth loss with CPT; chicken DT40 Tdp1-/-;hTDP1 cells + 20 nM CPT, ATP luminescence, 48 h; 420,000 tested, 12% active; Potency, µM (series often up to 46.2 µM), hits mostly inhibitors; further: nearly all actives have a fitted effect of over 55% in size
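Chicken DT40 Tdp1-/- cells complemented with human TDP1, 400 cells/well, exposed to compounds plus 20 nM camptothecin for at least 48 h at 37 C; viability read as ATP content by CellTiter-Glo luminescence.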
HT1080 IDH1KD tx: HT-1080 IDH1 knockdown cell toxicity (counter line) | HT-1080 IDH1 knockdown viability, ATP luminescence, 48 h | Potency, µM (series often up to 46.1 µM), usual class: cytotoxic | 360,000 tested, 2% active | AID 686971
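After a 2 h attachment period, IDH1KD HT-1080 cells took pin-transferred compound for 48 h at 37 °C; ATP-based luminescence after 10 min room-temperature reagent incubation reported viability.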
Numbers stand for hits; [ ] = dose if it differs, or a comment. In the library only some 19% were active in any assay of this set; here they are far more common. Unless noted, the call rests on the fitted dose curve; in most records, active means well fitted curve in the direction sought with a large enough effect; inconclusive means small, poorly fitted or top-dose-only effect, or another doubt; inactive means no such curve, though single readings can be large; an effect the other way counts as inactive or inconclusive.

For CC1CN(Cc2nc3c(c(=O)n(C)c(=O)n3C)n2CCc2ccccc2)CC(C)O1 (centres undefined) the results were TDP1 cell noCPT inactive, HT1080NT lethal inactive, IL-1B inflam inh inactive, TDP1 cell CPT inactive and HT1080 IDH1KD tx inactive.
CCOc1ccc(NC(=O)CCn2cnc3onc(-c4ccc(F)cc4)c3c2=O)cc1 was read as TDP1 cell noCPT inactive and TDP1 cell CPT inactive.
Cc1ccc2oc(=O)c3cnn(CC(=O)N4CCN(c5cc(Cl)ccc5C)CC4)c3c2c1 was read as TDP1 cell noCPT 16µM and TDP1 cell CPT inconclusive.
Screening COc1cc(C(=O)NCCc2c[nH]c3ccccc23)ccc1OCc1c(C)noc1C returned TDP1 cell noCPT 18.4µM, HT1080NT lethal inactive, IL-1B inflam inh -77.3, TDP1 cell CPT inconclusive and HT1080 IDH1KD tx inactive.
Cn1cncc1C(=O)c1ccccc1 was read as TDP1 cell noCPT inactive, HT1080NT lethal inactive, IL-1B inflam inh inactive, TDP1 cell CPT inactive and HT1080 IDH1KD tx inactive.
For Cn1c(=O)c2ncn(C)c2n(C)c1=O the results were TDP1 cell noCPT inactive, HT1080NT lethal inactive, IL-1B inflam inh inactive, TDP1 cell CPT inactive and HT1080 IDH1KD tx inactive.
For Cc1cccc(-n2ccc(=O)c(C(=O)O)n2)c1 the results were TDP1 cell noCPT inactive, HT1080NT lethal inactive, IL-1B inflam inh inactive, TDP1 cell CPT inactive and HT1080 IDH1KD tx inactive.
Cn1c(=O)n(C)c2cc(N3CCOCC3)c(NS(=O)(=O)c3ccc(Cl)cc3)cc21 was read as TDP1 cell noCPT 13µM and TDP1 cell CPT inconclusive.
O=C(NCCN1CCOCC1)c1cnn(-c2ncc3c(n2)-c2ccccc2CC3)c1C1CC1 was read as TDP1 cell noCPT 23µM and TDP1 cell CPT inactive[9.04 µM].
Screening CCS(=O)(=O)c1ccc(C=NNc2nc3ccccc3o2)cc1 returned TDP1 cell noCPT 23µM, HT1080NT lethal inactive, IL-1B inflam inh inactive, TDP1 cell CPT inconclusive and HT1080 IDH1KD tx inactive.
Screening O=C(Nc1cccc(-n2cnnn2)c1)c1cc2ccccc2o1 returned TDP1 cell noCPT inactive, HT1080NT lethal inactive, IL-1B inflam inh inactive, TDP1 cell CPT inactive and HT1080 IDH1KD tx inactive.
`CC(C)NC(=O)C1(C)CN(S(C)(=O)=O)CC(=O)N1CCOc1ccccc1` (centres undefined) gave TDP1 cell noCPT inactive, HT1080NT lethal inactive, IL-1B inflam inh inactive, TDP1 cell CPT inactive and HT1080 IDH1KD tx inactive.
For Cn1c(/C=N/NC(=O)c2ccccc2Br)nc2ccccc21 the results were TDP1 cell noCPT 18µM, HT1080NT lethal inconclusive, IL-1B inflam inh inactive, TDP1 cell CPT inconclusive and HT1080 IDH1KD tx inconclusive.
`COc1cc(NC(=O)COC(=O)CNC(=O)C2CCCCC2)cc(OC)c1` gave TDP1 cell noCPT inactive, HT1080NT lethal inactive, IL-1B inflam inh inactive, TDP1 cell CPT inactive and HT1080 IDH1KD tx inactive.
COc1cc(OC)cc(C(=O)NCC(=O)OCC(=O)/C=C2/N(C)c3ccccc3C2(C)C)c1 was read as TDP1 cell noCPT 16.4µM, HT1080NT lethal inconclusive, IL-1B inflam inh -60.3, TDP1 cell CPT inconclusive and HT1080 IDH1KD tx inactive.
Screening COC(=O)c1c(NC(=O)Cc2ccccc2)sc2c1CC(C)(C)NC2(C)C returned TDP1 cell noCPT inconclusive, HT1080NT lethal inactive, IL-1B inflam inh inconclusive, TDP1 cell CPT inconclusive and HT1080 IDH1KD tx inactive.
CCOC(=O)c1c(C)[nH]c(C)c1S(=O)(=O)N1CCCC(C(=O)N2CCN(c3cccc(Cl)c3)CC2)C1 (centres undefined) was read as TDP1 cell noCPT 20.6µM and TDP1 cell CPT 20.6µM.
For Cc1ccc(OC(C)C(=O)Nc2ccc3c(c2)n(C)c(=O)n3C)c(C)c1 (centres undefined) the results were TDP1 cell noCPT inconclusive, HT1080NT lethal inactive, IL-1B inflam inh inactive, TDP1 cell CPT inconclusive and HT1080 IDH1KD tx inactive.
`O=C(COc1ccc(Cl)cc1)Nc1ccc2nc(SCC(=O)N3CCOCC3)sc2c1` gave TDP1 cell noCPT 14.6µM and TDP1 cell CPT inconclusive.
Screening COC(=O)Cc1ccc(NC(=S)Nc2cccc(C)n2)cc1 returned TDP1 cell noCPT 18µM, HT1080NT lethal inactive, IL-1B inflam inh inactive, TDP1 cell CPT inconclusive and HT1080 IDH1KD tx inactive.
NS(=O)(=O)c1ccc(NC(=O)CN2C(=O)COc3ccc(Cl)cc32)cc1 was read as TDP1 cell noCPT inactive and TDP1 cell CPT inactive.
CC1(C(=O)Nc2ccc3c(c2)OCCO3)CCN1C(=O)C/C=C/c1ccccc1 (centres undefined) was read as TDP1 cell noCPT inconclusive, HT1080NT lethal inactive, IL-1B inflam inh inactive, TDP1 cell CPT 29µM and HT1080 IDH1KD tx inactive.
For COc1ccccc1-c1cncnc1NCc1cnc(C)cn1 the results were TDP1 cell noCPT inactive and TDP1 cell CPT inconclusive.
N#CCC(=O)N/N=C/c1cn(Cc2ccccc2C#N)c2ccccc12 was read as TDP1 cell noCPT inactive, HT1080NT lethal inactive, IL-1B inflam inh inactive, TDP1 cell CPT inactive and HT1080 IDH1KD tx inactive.
`CCOC(=O)c1cc(-c2ccc(F)cc2)n(CC(=O)NC2CCCCCC2)c1C` gave TDP1 cell noCPT 15µM and TDP1 cell CPT 16µM.
`COc1ccc(C(=O)NCCc2ccc(C(F)(F)F)cc2)cc1S(=O)(=O)N1CCOCC1` gave TDP1 cell noCPT inconclusive, HT1080NT lethal inactive, IL-1B inflam inh inactive, TDP1 cell CPT inactive and HT1080 IDH1KD tx inactive.
Screening CC(=O)c1cccc(NC(=O)c2cc(-c3ccncc3)nc3ccccc23)c1 returned TDP1 cell noCPT 18µM, HT1080NT lethal inactive[9.24 µM], IL-1B inflam inh inactive, TDP1 cell CPT inconclusive and HT1080 IDH1KD tx inactive.
Cc1ccccc1-c1nc(CN2CCC(C(=O)NCCc3ccccc3)CC2)c(C)o1 was read as TDP1 cell noCPT 21µM and TDP1 cell CPT 15µM.
For COCCN1CCC(CNCc2c(C(=O)N3CCCCC3)nc3c(C)cccn23)C1 (centres undefined) the results were TDP1 cell noCPT inactive, HT1080NT lethal inactive, IL-1B inflam inh inactive, TDP1 cell CPT inactive and HT1080 IDH1KD tx inactive.
CC[C@H]1OC(=O)[C@H](C)[C@@H](O[C@H]2C[C@@](C)(OC)[C@@H](O)[C@H](C)O2)[C@H](C)[C@@H](O[C@@H]2O[C@H](C)C[C@H](N(C)C)[C@H]2O)[C@](C)(O)C[C@@H](C)C(=NOCOCCOC)[C@H](C)[C@@H](O)[C@]1(C)O was read as TDP1 cell noCPT 7.3µM, IL-1B inflam inh inactive and TDP1 cell CPT inconclusive.
Screening COc1cc(/C=C/C(=O)OCC(=O)Nc2oc(C)c3c(C)n[nH]c(=O)c23)ccc1OC(F)F returned TDP1 cell noCPT inconclusive, HT1080NT lethal inactive, IL-1B inflam inh inactive, TDP1 cell CPT inconclusive and HT1080 IDH1KD tx inactive.
Screening COc1cccc(NC(=O)Cn2c3ccccc3c3nc4n(c(=O)c32)CCCS4)c1 returned TDP1 cell noCPT inconclusive, HT1080NT lethal inactive, IL-1B inflam inh inactive, TDP1 cell CPT inconclusive and HT1080 IDH1KD tx inactive.
